# Test results taken from PubChem BioAssay AID743279 (National Center for Advancing Translational Sciences (NCATS), 2014).
# Hit rate of the full screen: of about 360,000 compounds, about 17,000 (4.7%) were called active. About 5% were inconclusive and are not listed. This excerpt belongs to a sample that is enriched for actives. Unmarked numbers belong to inactive results. Rule as the data show it: active = activity change below about -50%; inconclusive = mostly about -30% to -49%; inactive = weaker than that.
# Experiment: qHTS for Inhibitors of Inflammasome Signaling: IL-1-beta AlphaLISA Primary Screen
# Settings: THP-1 LPS/ATP IL-1B secretion, 16 h; at 57.5 µM, stronger effect = lower value
# Summary of the method: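 Secreted IL-1B measured by AlphaLISA bead assay after 16 h compound exposure of THP-1 cells; compounds (final up to 57.5 uM) added 1 h before LPS (250 ng/mL) and ATP (1.25 mM) stimulation; lower signal means less secretion.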
# % is scaled to controls: 0 for no effect and ±100 for the full control effect.
row,Compound,activity change
1,O=C1CS(=O)CN1c1ccc(Oc2ccccc2)cc1 (configuration not stated),15%
2,CCCOC1CCCN(Cc2cn(C)nc2-c2ccccc2F)C1 (configuration not stated),-7.48%
3,CC(C)c1ccc(/C=C/C(=O)NCCCN2CCOCC2)cc1,-1.14%
4,CN(C)CCNc1ccc(-c2n[nH]c(=O)c3ccccc23)cc1[N+](=O)[O-],-56.7% (active)
5,CN1OC[C@@H]2CN[C@H](c3ccc(-c4ccccc4)cc3)C[C@@H]21,-4.9%
6,CN(Cc1ccc(C(F)(F)F)cc1)C(=O)[C@H]1O[C@@H](n2cnc3c(N)ncnc32)[C@H](O)[C@@H]1O,-14.1%
7,COc1ccc(NC(=O)C2Cc3c(-c4cccc(NC(C)=O)c4)ccnc3O2)cc1OC (configuration not stated),-14.1%
8,CCc1nc(C)ccc1OCC(=O)N(CC)CC,6.9%
9,O=C(/C=C/c1ccco1)Nc1ccc(Oc2ccccc2)cc1,-58.1% (active)
10,O=C(Nc1cc(-c2nc3ncccc3o2)ccc1Cl)c1ccco1,4.47%
11,Cc1cc(C)c(NC(=O)C[N+](C)(C)CC(O)COc2cccc3ccccc23)c(C)c1 (configuration not stated),-86% (active)
12,COc1ccc(OC)c(-c2csc(NC(=O)COC(=O)C3CC3)n2)c1,-8.53%
13,CCCCCCCCNS(=O)(=O)CCNC1CCCCC1,-65.1% (active)
14,COc1ccc(CN(C)Cc2nc3cc(OC)c(OC)cc3c(=O)[nH]2)c(OC)c1,1.63%
15,CC1C(=O)Nc2ccccc2N1C(=O)c1ccc(F)cc1F (configuration not stated),10.1%
16,CC(C(=O)NC1CCS(=O)(=O)C1)N1C(=O)/C(=C/c2ccc(Cl)cc2)SC1=S (configuration not stated),-3.39%
17,NC(=O)C1CCN(C(=O)CC2C(=O)NCCN2Cc2cccc(Oc3ccccc3)c2)CC1 (configuration not stated),-6.56%
18,Cc1ccc(S(=O)(=O)CC(=O)NC(C)c2ccccc2)cc1 (configuration not stated),0.147%
19,CCOc1cc(C(C(=O)NCC2CCCO2)N(C(=O)Cn2nnc3ccccc32)c2cccc(OC)c2)ccc1O (configuration not stated),-7.04%
20,Cc1ccc(-c2nc(C)sc2CC(=O)OCC(=O)Nc2c(F)cccc2F)cc1,8.31%
21,CCOc1cc2[nH]c(=S)n(Cc3ccc(C(=O)N4CCN(C)CC4)cc3)c(=O)c2cc1OCC,-53.6% (active)
22,CN(C)C(CNC(=O)c1ccc(OCc2cn3ccccc3n2)cc1)c1ccco1 (configuration not stated),3.62%

row,Compound,activity change
1,CC1=NNC(=O)C1CCC(=O)N/N=C(\C)c1ccc(Cl)cc1 (configuration not stated),6.73%
2,CC1CN(Cc2ccco2)C(=S)N(c2ccccc2)C1=O (configuration not stated),3.29%
3,COc1cc(OC)c(C(=O)NCc2ccc3c(c2)OCO3)cc1OC,38%
4,CCOc1ccc(-n2c(N)c(C(=O)NCC3CCCO3)sc2=S)cc1 (configuration not stated),-28.6%
5,COc1ccc(CCN=C2SCC(=O)N2Cc2ccccc2)cc1OC,-10.8%
6,O=C1c2ccccc2C(=O)C1C(=O)C1CC1,8.56%
7,COc1ccc(C2(O)C(=O)Nc3ccccc32)cc1 (configuration not stated),16%
8,O=C(Nc1ccc(F)cc1)c1ccc(S(=O)(=O)NCc2cccnc2)cc1,-4.04%
9,O=C(N[C@@H](Cc1c[nH]c2ccccc12)C(=O)O)OCC1c2ccccc2-c2ccccc21,4.34%
10,CCN1C(=O)[C@H]2[C@@H](c3ccc(C(F)(F)F)cc3)N[C@]3(CCCN(Cc4ccc(Br)cc4)C3=O)[C@H]2C1=O,-19.9%
11,CCc1ccccc1NC(=O)CN1CCN(C(=O)c2cc(C3CC3)nn2-c2ccccc2)CC1,-18.2%
12,CCCCC(O)C1=C[N+](=O)CC=C1 (configuration not stated),-4.88%
13,Cc1ccc(COc2ccc(/C=N/NC(=O)CN3CCCCC3)cc2)cc1,-51.4% (active)
14,O=C(CC(CC(=O)c1ccccc1)c1ccco1)c1ccccc1,13.9%
15,Cc1ccccc1S(=O)(=O)NC(=O)C1(C)CCN1C(=O)C1(c2ccccc2)CCCC1 (configuration not stated),31.4%
16,CCCCn1nnnc1C(c1ccccc1)N1CCN(c2ccccc2OC)CC1 (configuration not stated),-1.89%
17,CCOc1ccc(CN2CCCN(C)CC2)cc1,14.6%
18,CSc1ncnc2c1ncn2CCCNCc1ccco1,15.8%
19,S=C(Nc1ccc(Br)cc1Cl)NC1CCN(Cc2ccccc2)CC1,-75.9% (active)
20,CN(C)CCN(C(=O)CN1C(=O)c2ccccc2C1=O)c1nc2cc3c(cc2s1)OCCO3,10%
21,O=C(CN1C(=O)NC2(CCc3ccccc32)C1=O)NC1CCCCC1 (configuration not stated),-10.5%
22,Cc1ccc(-c2ccc(CN3C(C)C(=O)N(Cc4cn(CCC5OCCCO5)nn4)CCS3(=O)=O)cc2)cc1 (configuration not stated),-2.45%

row,Compound,activity change
1,O=c1c(-c2ccc(Cl)cc2)[n+]([O-])c2ccccc2n1OCc1nc2ccccc2[nH]1,14.2%
2,Cn1c(-c2ccco2)nc2cc3ccccc3cc21,-69.2% (active)
3,CCOC(=O)CC1C(=O)NCCN1c1nc2c(C)cccn2c(=O)c1/C=C1\SC(=S)N(C(C)CC)C1=O (configuration not stated),-79.5% (active)
4,COC1C(CO)OC(n2cnc3c(=S)nc(N)[nH]c32)C1O (configuration not stated),2.88%
5,CCCCCCCCCCCCCCCC(=O)OC/C=C(C)/C=C/C=C(C)/C=C/C1=C(C)CCCC1(C)C,-8.52%
6,CCOc1cc(/C=N/NC(=O)c2c(C)nc3ccc(Cl)cn23)ccc1O,11.7%
7,COCCNC(=O)C(c1ccc(C)o1)N(Cc1cccs1)C(=O)c1snc(C(N)=O)c1N (configuration not stated),18.9%
8,Cc1ccc(-c2noc(CSc3nnnn3-c3ccccc3)n2)cc1,-64.8% (active)
9,COCc1c(N)c(C)nc(Cl)c1C#N,0%
10,CC1(C)CN(Cc2cccnc2)C(=O)[C@H]1CC(=O)Nc1ccc(Br)cc1,24.4%
11,Oc1[nH]c2ccccc2c1N=Nc1c(F)c(F)c(F)c(F)c1F,-7.81%
12,CC(C)(COC(=O)Nc1ccccc1)COC(=O)Nc1ccccc1,-50.5% (active)
13,Cc1nc(-c2ccc(F)cc2)c(CC(=O)N2CCN(S(=O)(=O)c3ccc(F)cc3)CC2)s1,-7.47%
14,O=C(Nc1ccc2ccccc2c1)Nc1ccc2snnc2c1,-98.9% (active)
15,COCc1ccc(C(=O)N2CCc3c([nH]c4ccccc34)C2c2ccccn2)s1 (configuration not stated),-55.4% (active)
16,Cc1cc(Br)cn2c(Cc3ccccc3C(F)(F)F)c(C3CCCCC3)nc12,1.07%
17,Cn1c(=O)[nH]c(=O)c2c1nc(NCCCn1ccnc1)n2Cc1cccc(Br)c1,58.2%
18,N#Cc1ccc(-c2ccc3nccn3c2)cc1,13.1%
19,O=C(N/N=C\c1cc2c(cc1Cl)OCO2)c1ccc(Br)s1,7.39%
20,Cc1cnc(C(=O)OCc2c(C)cc(C(C)(C)C)cc2C)cn1,-4.05%
21,CCc1nc2c(=O)[nH]cnc2o1,-0.15%
22,CN(Cc1ccccc1)C(=O)COC(=O)/C=C/c1ccc2c(c1)OCO2,-60.4% (active)

row,Compound,activity change
1,CC1C(=O)N(Cc2cn(Cc3ccco3)nn2)CCS(=O)(=O)N1Cc1ccc(-c2cccc(CO)c2)cc1 (configuration not stated),-17.1%
2,O=[N+]([O-])c1cccc(S(=O)(=O)NCc2ccccn2)c1,11.4%
3,COCCSc1nnc(NC(=O)CCS(=O)(=O)Cc2ccccc2)s1,1.75%
4,CC(OC(=O)c1cccnc1Cl)C(=O)NC1CCCCC1 (configuration not stated),-3.91%
5,CNC(=O)c1csc(-c2ccccc2)n1,-4.77%
6,CCCCCCN1CCN(C2CN(Cc3cn(Cc4ccc(F)cc4)nn3)S(=O)(=O)C2)CC1 (configuration not stated),18.3%
7,COc1ccc(NC(=O)N2CCCC(C(=O)Nc3ccccc3OC)C2)cc1 (configuration not stated),-1.11%
8,C/C(N)=C(/C#N)C(=O)COC(=O)CNS(=O)(=O)c1ccc(C)cc1,-8.82%
9,CCOC(=O)CSc1nnc(CNc2ccc(F)cc2)o1,3.99%
10,CCN1CCN(c2sc(S(C)(=O)=O)nc2S(=O)(=O)c2ccc(Cl)cc2)CC1,-97.8% (active)
11,Cc1ccc2cc(CN(c3ccc(C)c(C)c3)S(C)(=O)=O)c(=O)[nH]c2c1,-25.8%
12,COc1ccccc1-n1nnnc1SCC(=O)NC(=O)Cc1ccccc1,4.79%
13,O=C(Nc1nonc1-c1ccc(Cl)cc1)c1ccco1,26.6%
14,COc1ccc(-n2nc3c(N4CCC(C(=O)NCc5ccccc5)CC4)nnc(C)c3c2C)cc1,-9.21%
15,CC(Nc1nc(C(F)(F)F)nc2ccccc12)c1cccs1 (configuration not stated),-63.4% (active)
16,CC(=O)NN=C(C)c1ccc(NC(=O)C2CC2)cc1,-22.8%
17,COc1ccc(OC)c(NC(=O)C2CCCN2S(=O)(=O)c2ccc3c(c2)CC(C)N3C(C)=O)c1 (configuration not stated),11.5%
18,CN1C(=O)/C(=C/c2ccco2)SC1=Nc1cccc(C(=O)O)c1,18.8%
19,O=C(c1c(Cl)cccc1Cl)N1CCN(c2cccc3[nH]ccc23)CC1,-73.5% (active)
20,O=C(NCC1CCCCC1)NCC1CCCCC1,5.16%
21,COc1ccc(-c2csc(Cc3nc(O)cs3)n2)cc1,-95.7% (active)
